Among the data in PubChem BioAssay (Tox21) are Potency and outcome values, retold here.

Molecules are shown by their SMILES. Several values for one entry are separate records, joined by “and”; a condition that tells them apart may be missing. Identical values can stand only once. Activity calls are given as the source filed them. Unless noted, calls follow the shape of the dose curve; as a rule, active = well fitted curve in the direction sought with a large enough effect in the repeat runs; inconclusive = weak or mixed curves; inactive = no such curve, though single readings can be large; an effect the other way counts as inactive or inconclusive.

The nature of experiment [1]: qHTS assay for identifying genotoxic compounds that show differential cytotoxicity against isogenic chicken DT40 cell lines with known DNA damage response pathways - wild type cell line (AID 743012). Also: nearly all actives have a fitted effect of over 60% in size. Also: potency is read from the fitted curve at half-maximal effect. In outline: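 First, wild type DT40 cells were plated at 300 per well and equilibrated about 0.5 h at 37 C/5% CO2. Next, compounds in DMSO were added and exposure lasted 40 h. Finally, CellTiter-Glo was added for 30 min at room temperature and luminescence recorded.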
Background: qHTS replaces the single test concentration by a dilution series.

Experiment [2] in a line: qHTS assay for identifying genotoxic compounds that show differential cytotoxicity against isogenic chicken DT40 cell lines with known DNA damage response pathways - Rev3 mutant cell line (AID 743014). Also: nearly all actives have a fitted effect of over 55% in size. Also: potency is read from the fitted curve at half-maximal effect.
Experiment [3] can be described thus: qHTS assay for identifying genotoxic compounds that show differential cytotoxicity against isogenic chicken DT40 cell lines with known DNA damage response pathways - Rad54/Ku70 mutant cell line (AID 743015). Also: nearly all actives have a fitted effect of over 60% in size. Also: potency is read from the fitted curve at half-maximal effect.
Experiment [4] in a line: qHTS assay to identify small molecule antagonists of the androgen receptor (AR) signaling pathway using the MDA cell line - cell viability counter screen (AID 743041; also: nearly all actives have a fitted effect of over 45% in size; also: potency is read from the fitted curve at half-maximal effect). In outline: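 MDA-kb2 AR-luc human breast carcinoma cells (MMTV-luciferase, AR/GR responsive) were treated with compounds plus R1881 agonist for 16 h at 37 °C. Viability was read as CellTiter-Fluor fluorescence in the same wells as the reporter assay.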

Experiment [5] concerns the target Estrogen receptor (Homo sapiens) (UniProt P03372). The experiment in a line: qHTS assay to identify small molecule agonists of the estrogen receptor alpha (ER-alpha) signaling pathway (AID 743075; calls by dose curve; also: potency is read from the fitted curve at half-maximal effect).
The nature of experiment [6]: qHTS assay to identify small molecule antagonists of the estrogen receptor alpha (ER-alpha) signaling pathway using the BG1 cell line (AID 743080; calls by dose curve;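 also: BG1 cells stimulated with 17beta-estradiol alongside compound; nearly all actives have a fitted effect of over 25% in size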; also: potency is read from the fitted curve at half-maximal effect). The gist of the method:
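Seeding, 24 h rest, compound transfer from DMSO, 17beta-estradiol addition, 21.5 h incubation, CellTiter-Fluor (30 min, 37 C), then ONE-Glo (30 min, room temperature): this sequence was run on BG1-Luc-4E2 reporter cells.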

Experiment [7] is described as follows: qHTS assay to identify small molecule antagonists of the estrogen receptor alpha (ER-alpha) signaling pathway using the BG1 cell line - cell viability counter screen (AID 743081).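 Also: compound given together with 17beta-estradiol as the ER stimulus; nearly all actives have a fitted effect of over 45% in size.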 Also: potency is read from the fitted curve at half-maximal effect.
Experiment [8] can be described thus: qHTS assay to identify small molecule antagonists of the androgen receptor (AR) signaling pathway - cell viability counter screen (AID 743033; also: nearly all actives have a fitted effect of over 45% in size; also: potency is read from the fitted curve at half-maximal effect).
Experiment [9] can be described thus: qHTS assay to identify small molecule antagonists of the thyroid receptor (TR) signaling pathway - cell viability counter screen (AID 743064). Also: nearly all actives have a fitted effect of over 50% in size. Also: potency is read from the fitted curve at half-maximal effect. The gist of the method:
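Viability of T3-stimulated (1 nM final) GH3.TRE-Luc cells is measured by CellTiter-Fluor fluorescence after 23.5 h compound exposure at 37 °C plus 30 min reagent incubation.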

Experiment [10] can be described thus: qHTS assay to identify small molecule antagonists of the thyroid receptor (TR) signaling pathway (AID 743065). Also: potency is read from the fitted curve at half-maximal effect; nearly all actives have a fitted effect of over 55% in size. In outline:
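GH3.TRE-Luc rat pituitary cells carrying two TR response elements driving luciferase were plated for 4 h, given compound plus 1 nM T3 (final), and incubated 23.5 h at 37 C. ONE-Glo luminescence measured reporter inhibition; CellTiter-Fluor fluorescence tracked cytotoxicity.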

The target of experiment [11] is Aromatase (Homo sapiens) (UniProt P11511). The experiment in a line: qHTS assay to identify aromatase inhibitors (AID 743083). Also: nearly all actives have a fitted effect of over 55% in size. Also: potency is read from the fitted curve at half-maximal effect.
Chain of Aromatase (Homo sapiens) (P11511 whole entry, looked up): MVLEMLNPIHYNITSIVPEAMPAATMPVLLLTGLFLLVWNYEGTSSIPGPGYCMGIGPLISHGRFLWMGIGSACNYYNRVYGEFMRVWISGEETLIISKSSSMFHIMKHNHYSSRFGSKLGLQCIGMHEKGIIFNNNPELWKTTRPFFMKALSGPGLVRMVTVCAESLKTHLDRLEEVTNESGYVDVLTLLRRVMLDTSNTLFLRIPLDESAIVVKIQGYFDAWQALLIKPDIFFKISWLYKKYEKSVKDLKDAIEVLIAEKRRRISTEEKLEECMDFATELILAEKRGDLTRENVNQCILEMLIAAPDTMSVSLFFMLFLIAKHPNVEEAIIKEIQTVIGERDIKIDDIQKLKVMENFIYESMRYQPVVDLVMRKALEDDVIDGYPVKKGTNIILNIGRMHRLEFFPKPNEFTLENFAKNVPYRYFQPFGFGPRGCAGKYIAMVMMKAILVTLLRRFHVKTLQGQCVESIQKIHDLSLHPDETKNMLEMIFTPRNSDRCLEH
Experiment [12] concerns the target Androgen receptor (Homo sapiens) (UniProt P10275). The experiment in a line: qHTS assay to identify small molecule antagonists of the androgen receptor (AR) signaling pathway (AID 743035; active = well fitted inhibition curve with a large enough effect in the signal ratio in the repeat runs, not every such curve was filed as active; inconclusive = weak or mixed curves, or effect the other way; inactive = no such curve, though single readings can be large or run the other way; the % refers to the signal ratio; also: potency is read from the fitted curve at half-maximal effect). In outline:
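Beta-lactamase FRET read (2 h RT incubation with LiveBLAzer B/G) following 16 h of compound plus R1881 treatment of AR-UAS-bla HEK293 cells, which had been pre-incubated 4 h at 37C.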

For experiment [13] the target is unchanged. The experiment can be described thus: qHTS assay to identify small molecule agonists of the androgen receptor (AR) signaling pathway (AID 743036; active = well fitted activation curve with a large enough effect in the signal ratio in the repeat runs, with a control signal flat, not every such curve was filed as active; inconclusive = weak or mixed curves, or effect the other way; inactive = no such curve, though single readings can be large or run the other way; the % refers to the signal ratio). In outline:
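Screening used 2,000 AR-bla HEK293 cells per well, treated 16 h at 37C with test compounds in DMSO alongside positive and DMSO-only controls; beta-lactamase activity was then read by LiveBLAzer B/G FRET fluorescence after 2 h at room temperature.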

For experiment [14] the target is unchanged. The experiment in a line: qHTS assay to identify small molecule antagonists of the androgen receptor (AR) signaling pathway using the MDA cell line (AID 743042; also: potency is read from the fitted curve at half-maximal effect; nearly all actives have a fitted effect of over 55% in size). The gist of the method: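 MDA-kb2 cells (human breast carcinoma, stably carrying an MMTV-luciferase reporter responsive to AR and GR) were plated at 3,000 cells/well and preincubated 5 hr at 37C, then given compound plus R1881 agonist for 16 h. ONE-Glo luminescence was read.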

Experiment [15] concerns the target Estrogen receptor (Homo sapiens) (UniProt P03372). The experiment can be described thus: qHTS assay to identify small molecule antagonists of the estrogen receptor alpha (ER-alpha) signaling pathway (AID 743069; active = well fitted curve in the direction sought with a large enough effect in the signal ratio in the repeat runs, not every such curve was filed as active; inconclusive = weak or mixed curves, or effect the other way; inactive = no such curve, though single readings can be large or run the other way; the % refers to the signal ratio; also: potency is read from the fitted curve at half-maximal effect). In outline:
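HEK293 cells stably carrying an ER-alpha-UAS-bla beta-lactamase reporter were pre-cultured overnight in 2% charcoal-stripped FBS medium. Test compounds in DMSO were added together with 17beta-estradiol for 18 hr at 37C. Read-out was fluorescence after 2 hr with LiveBLAzer B/G FRET substrate at room temperature.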

In experiment [16] the test system is thyroid hormone receptor (rat, GH3 cells). The experiment in a line: qHTS assay to identify small molecule agonists of the thyroid receptor (TR) signaling pathway (AID 743066; calls by dose curve).
In experiment [17] the target is Estrogen receptor (Homo sapiens) (UniProt P03372). The experiment can be described thus: qHTS assay to identify small molecule agonists of the estrogen receptor alpha (ER-alpha) signaling pathway using the BG1 cell line (AID 743079). Also: nearly all actives have a fitted effect of over 20% in size.
Chain of Estrogen receptor (Homo sapiens) (P03372 whole entry, looked up): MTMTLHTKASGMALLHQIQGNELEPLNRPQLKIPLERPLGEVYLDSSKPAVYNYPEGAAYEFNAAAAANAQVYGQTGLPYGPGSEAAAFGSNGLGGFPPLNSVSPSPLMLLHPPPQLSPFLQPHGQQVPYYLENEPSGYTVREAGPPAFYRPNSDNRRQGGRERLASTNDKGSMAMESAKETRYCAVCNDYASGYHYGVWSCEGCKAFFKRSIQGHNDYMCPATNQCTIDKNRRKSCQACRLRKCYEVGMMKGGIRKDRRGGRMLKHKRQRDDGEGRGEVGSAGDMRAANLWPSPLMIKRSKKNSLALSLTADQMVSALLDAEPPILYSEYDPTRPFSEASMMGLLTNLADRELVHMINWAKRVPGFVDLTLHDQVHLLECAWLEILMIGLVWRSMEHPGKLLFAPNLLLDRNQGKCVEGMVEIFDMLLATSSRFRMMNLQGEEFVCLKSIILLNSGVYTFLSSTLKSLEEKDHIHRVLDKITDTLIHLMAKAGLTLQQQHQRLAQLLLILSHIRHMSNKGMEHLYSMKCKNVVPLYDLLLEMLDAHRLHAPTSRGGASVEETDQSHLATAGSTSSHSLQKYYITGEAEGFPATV
A short description of experiment [18]: qHTS assay to identify small molecule antagonists of the estrogen receptor alpha (ER-alpha) signaling pathway - cell viability counter screen (AID 743074; calls by dose curve; also: nearly all actives have a fitted effect of over 45% in size; also: potency is read from the fitted curve at half-maximal effect).

Chain of Androgen receptor (Homo sapiens) (P10275 whole entry, looked up): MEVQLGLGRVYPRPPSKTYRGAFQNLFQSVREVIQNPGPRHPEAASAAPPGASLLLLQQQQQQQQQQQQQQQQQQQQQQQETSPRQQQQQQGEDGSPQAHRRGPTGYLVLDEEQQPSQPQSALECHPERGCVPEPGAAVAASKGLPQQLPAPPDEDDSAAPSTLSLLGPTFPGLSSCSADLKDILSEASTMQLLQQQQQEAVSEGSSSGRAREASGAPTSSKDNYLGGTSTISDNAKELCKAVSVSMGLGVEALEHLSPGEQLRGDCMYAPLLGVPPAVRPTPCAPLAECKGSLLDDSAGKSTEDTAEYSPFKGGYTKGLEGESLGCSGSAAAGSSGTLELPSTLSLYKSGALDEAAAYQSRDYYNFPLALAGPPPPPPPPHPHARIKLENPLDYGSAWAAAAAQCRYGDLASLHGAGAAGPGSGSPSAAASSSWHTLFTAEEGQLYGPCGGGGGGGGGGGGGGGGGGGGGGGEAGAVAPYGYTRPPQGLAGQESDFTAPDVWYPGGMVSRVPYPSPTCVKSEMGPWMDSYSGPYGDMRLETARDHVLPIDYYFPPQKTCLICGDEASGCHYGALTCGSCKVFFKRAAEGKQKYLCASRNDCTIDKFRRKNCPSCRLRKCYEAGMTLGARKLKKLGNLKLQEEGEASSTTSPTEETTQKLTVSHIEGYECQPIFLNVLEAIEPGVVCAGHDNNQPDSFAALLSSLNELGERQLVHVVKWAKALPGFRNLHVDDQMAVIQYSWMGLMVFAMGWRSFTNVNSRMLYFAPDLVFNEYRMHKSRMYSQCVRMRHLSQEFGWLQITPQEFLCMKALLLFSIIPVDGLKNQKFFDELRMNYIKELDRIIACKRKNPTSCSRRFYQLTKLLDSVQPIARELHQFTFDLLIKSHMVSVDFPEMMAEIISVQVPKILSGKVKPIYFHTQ

On to `Oc1cc(Cl)c(Cl)c(Cl)c1`, for which the Potency entry in experiment [1], in experiment [2], in [3], in [4], in [6] and in experiment [7] was “inactive” throughout. Moreover, the Potency in experiment [5] is 41.4 µM [activator] (active).

`CC(C)C1CCC(Cc2ccc(Cl)cc2)C1(O)Cn1cncn1` (stereo not drawn): the Potency in experiment [1] was 19.1 µM (active); in [3] it was 8.55 µM (active); in experiment [8], 38.5 µM (active); in experiment [9], 60.5 µM (active); in [10], 34 µM (active); in [6], 67.9 µM (active). In addition, the Potency in experiment [11] is 2.41 µM (active). Moreover, in [5], the Potency result was “inactive”.

`O=C(CCl)Nc1ccccc1`: the Potency in experiment [1] is 10.9 µM (active); in experiment [2] it was 10.9 µM (active); in experiment [3], 5.45 µM (active); in [12], 15.5 µM (active); in experiment [4], 54.5 µM (active); in [14], 27.3 µM (active). Also, the Potency is 24.3 µM (active) in experiment [9], 24.3 µM (active) in [10] and 43.3 µM (active) in [11]. Further, the Potency entry in experiment [13] and in experiment [5] was “inactive” throughout.

As for `COC12CC[C@@]3(C[C@@H]1C(C)(O)C(C)(C)C)[C@H]1Cc4ccc(O)c5c4[C@@]3(CCN1CC1CC1)[C@H]2O5` (stereo partly drawn), the Potency is 54.1 µM (active) in experiment [1]; 60.7 µM (active) in experiment [2]; 48.2 µM (active) in [3]; 54.6 µM (active) in experiment [8]; 60.7 µM (active) in experiment [4]; 21.5 µM (active) in experiment [9]. The Potency in experiment [10] was 24.2 µM (active); in experiment [15], 13.7 µM [inconclusive] (active); in experiment [11], 19.2 µM (active). Also, the Potency entry in experiment [5] and in experiment [7] was “inactive” in each case.

Turning to `CS(=O)(=O)c1ccc(C(=O)C2C(=O)CCCC2=O)c([N+](=O)[O-])c1`, the Potency in [3] was 45.6 µM (active); in experiment [9], 55.4 µM (active); in experiment [10] it was 69.8 µM (active). For the same molecule, the Potency result in experiment [4], in experiment [15], in experiment [5], in experiment [17], in [6] and in experiment [7] was “inactive” each time. The Potency entry in [11] was “inactive”. Moreover, in experiment [16], the molecule was called inactive.

`Clc1ccc(COC(Cn2ccnc2)c2ccc(Cl)cc2Cl)cc1` (stereo not drawn): the Potency in [1] was 7.5 µM (active) and 20.2 µM (active) and 15.3 µM (active); in experiment [2], 16.8 µM (active) and 12.8 µM (active) and 9.65 µM (active); in [3] it was 10.6 µM (active) and 16.1 µM (active) and 10.8 µM (active); in experiment [9] it was 13.3 µM (active) and 27.2 µM (active); in experiment [18], 45.7 µM (active) and 34.5 µM (active); in [6], 23.7 µM (active) and 60.9 µM (active). In addition, the Potency in [11] was 531 nM (active) and 255 nM (active) and 68.3 nM (active). Further, in experiment [16], the molecule was called inactive. Also, the Potency entry in [7] is “inactive”.

`CSCCCN=C=S`: the Potency in experiment [1] was 48.6 µM (active); in experiment [2] it was 27.3 µM (active); in experiment [3], 43.3 µM (active). The Potency entry in [8], in [4], in experiment [9], in experiment [18] and in experiment [7] was “inactive” in each case. Further, the molecule was called inactive in experiment [16].

For the molecule `CCN(CC)C(=S)[S-].CCN(CC)C(=S)[S-].[Zn+2]`, the Potency in experiment [1] was 1.21 µM (active); in experiment [3], 1.08 µM (active); in experiment [8] it was 0.344 µM (active); in experiment [4], 0.96 µM (active); in experiment [9] it was 5.4 µM (active); in experiment [18] it was 4.86 µM (active). Moreover, the figures for the Potency in experiment [5], in experiment [7] and in experiment [11] were 54.5 µM [inconclusive] (active), 42.9 µM (active) and 0.096 µM (active), respectively.

On to `CCCCCCCCCCCCCCC(Br)C(=O)O` (stereo not drawn), for which the Potency entry in experiment [8], in experiment [4], in [18], in experiment [17], in experiment [7] and in [11] was “inactive” in each case. Also, the Potency in [9] is 43.3 µM (active). In addition, in experiment [16], the molecule was classed as inactive.
